According to ChEMBL document CHEMBL3988442, “University of Dundee, Small-Polar-MMV Screening Library” (2021):

Molecular target: T1, Tyrosyl-tRNA synthetase, putative (Trypanosoma cruzi (strain CL Brener)) (UniProt Q4DSP6)
T1 sequence (whole entry): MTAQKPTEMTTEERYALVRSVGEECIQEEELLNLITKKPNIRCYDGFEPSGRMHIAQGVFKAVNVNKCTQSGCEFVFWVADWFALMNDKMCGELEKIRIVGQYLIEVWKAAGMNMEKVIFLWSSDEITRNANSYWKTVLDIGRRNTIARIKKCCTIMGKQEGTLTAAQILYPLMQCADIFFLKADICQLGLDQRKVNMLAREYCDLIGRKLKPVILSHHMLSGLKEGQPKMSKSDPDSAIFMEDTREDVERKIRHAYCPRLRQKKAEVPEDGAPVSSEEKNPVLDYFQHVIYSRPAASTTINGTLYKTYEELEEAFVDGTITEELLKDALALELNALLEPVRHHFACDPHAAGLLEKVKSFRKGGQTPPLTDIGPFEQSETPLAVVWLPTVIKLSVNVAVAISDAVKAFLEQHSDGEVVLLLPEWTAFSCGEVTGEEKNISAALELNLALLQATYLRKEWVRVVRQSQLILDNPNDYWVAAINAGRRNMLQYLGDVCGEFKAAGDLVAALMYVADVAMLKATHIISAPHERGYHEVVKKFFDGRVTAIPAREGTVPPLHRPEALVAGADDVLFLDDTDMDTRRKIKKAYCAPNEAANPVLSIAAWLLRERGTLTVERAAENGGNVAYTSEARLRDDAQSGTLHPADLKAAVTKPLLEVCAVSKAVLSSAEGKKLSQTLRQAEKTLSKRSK
Assay: Trypanosoma cruzi tyrosyl tRNA synthetase (TcYRS) _High Tyrosine SOP; further: in the data most compounds retested in dose-response had high values
Format: functional
Set-up: scale not given: direction of the effect not stated beside the values
Conditions: 30 µM

Question: How did the Percent Effect turn out when `CC(C)(C)c1cnc(CN2CCCC2Cn2cccn2)o1` (stereo not drawn) was run?
Answer: 2.46%

Question: Which Percent Effect does the source give for `Cc1nc(C)c(C(=O)NCCNC(=O)Cc2ccccc2)s1` here?
Answer: 7.92%

Question: For `CC(C)NC(=O)c1n[nH]c(-n2cnnc2)n1`, which Percent Effect is on record?
Answer: 4.23%

Question: Which Percent Effect does the source give for `CC(C)C1CN(C(=O)c2ccc(N3CCCC3)nc2)CCS1` (stereo not drawn) here?
Answer: 4.3%

Question: `O=C(NC1CC1)[C@@H]1CCO[C@@H]2CCN(Cc3ccsc3)C[C@H]21` was tested. Which Percent Effect did it give?
Answer: 0%

Question: With `Cc1cc(CN(C)C2CCCN(c3cccnn3)C2)on1` (stereo not drawn) as the compound, how does the Percent Effect read?
Answer: 11.5%

Question: Which Percent Effect does the source give for `CN(Cc1ccc(F)cc1)C(=O)CN1CCOC(Cn2cncn2)C1` (stereo not drawn) here?
Answer: 1.48%

Question: For `CC(C)COC(C)C(=O)NCc1cc(F)cc(F)c1` (stereo not drawn), which Percent Effect is on record?
Answer: 2.86%

Question: How did the Percent Effect turn out when `COCCC(=O)N1CCN(C)c2ncccc2C1` was run?
Answer: 5.38%

Question: Which Percent Effect does the source give for `Cn1cc(N2CCC3(CCN(Cc4nccs4)C3)C2=O)cn1` (stereo not drawn) here?
Answer: 4.32%

Question: With `O=C(CCc1nccs1)N1CCN(c2ccccc2F)CC1` as the compound, how does the Percent Effect read?
Answer: 2.46%

Question: With `CNC(=O)CCNC(=O)c1cccc(Cn2nc(C)cc2C)c1` as the compound, how does the Percent Effect read?
Answer: 6.32%

Question: With `Cc1cc(C)cc(OCCC(=O)N2CCCC(n3cncn3)C2)c1` (stereo not drawn) as the compound, how does the Percent Effect read?
Answer: 0%

Question: `O=C(CSc1ccccc1Cl)NS(=O)(=O)c1ccc2c(c1)OCCO2` was tested. Which Percent Effect did it give?
Answer: -15.2%

Question: Which Percent Effect does the source give for `O=c1ccc(-c2cccs2)nn1CN1CCCCCC1` here?
Answer: 7.41%

Question: How did the Percent Effect turn out when `O=C(NCCOc1ncc(Cl)cc1Cl)c1ccncc1` was run?
Answer: 7.92%

Question: Which Percent Effect does the source give for `COc1cccc(OCC2CCCN(C(=O)c3cnc(C)nc3O)C2)c1` (stereo not drawn) here?
Answer: 7.94%

Question: Which Percent Effect does the source give for `CCc1cccc(NS(=O)(=O)c2cc3c(c(C(=O)O)c2)OCCO3)c1` here?
Answer: -7.29%

Question: With `CC(C)S(=O)(=O)NCC1CCCN(C(=O)c2ccc3c(c2)OCCO3)C1` (stereo not drawn) as the compound, how does the Percent Effect read?
Answer: -1.07%

Question: For `Cc1cnccc1CN1C[C@@H](O)[C@H](Oc2cccc(F)c2)C1`, which Percent Effect is on record?
Answer: 0%

Question: Which Percent Effect does the source give for `CC1CN(C(=O)NCCCn2cncn2)CCO1` (stereo not drawn) here?
Answer: 5.39%

Question: How did the Percent Effect turn out when `CCCc1nc(CN2CCOC(CNc3cccnn3)C2)cs1` (stereo not drawn) was run?
Answer: 14.3%

Question: `Cc1ccc(NC2CCN(C(=O)c3cccn3C)CC2)nn1` was tested. Which Percent Effect did it give?
Answer: 10.7%

Question: `Cc1ccc(CNC(=O)Cn2ncc3c2c(C)nn3C)cc1` was tested. Which Percent Effect did it give?
Answer: 3.17%

Question: How did the Percent Effect turn out when `O=C(N[C@@H]1CN(Cc2ccccc2)C[C@@H]2CCCO[C@@H]21)C1CC1` was run?
Answer: 7.29%

Question: `Fc1ccc(OCCCN2CCOC(Cn3cncn3)C2)cc1` (stereo not drawn) was tested. Which Percent Effect did it give?
Answer: 0%

Question: `Cc1cc(C)c(CNC(=O)NCC(O)c2cccc(F)c2)c(=O)[nH]1` (stereo not drawn) was tested. Which Percent Effect did it give?
Answer: 9.36%

Question: With `O=C(CCn1ccc2cc(Br)ccc21)NCc1ccc(C(=O)O)cc1` as the compound, how does the Percent Effect read?
Answer: -6.38%

Question: How did the Percent Effect turn out when `O=C(NCc1ccc(OCC2CC2)nc1)c1c(F)cccc1F` was run?
Answer: 3.19%

Question: How did the Percent Effect turn out when `CSc1nccn1-c1cccc(C(=O)NCCCN2CCOCC2)c1` was run?
Answer: 7.39%

Question: With `CC(C)c1nn(C)c(N(C)C)c1CNCc1ccc2c(c1)OCO2` as the compound, how does the Percent Effect read?
Answer: -0.493%

Question: For `CC(Oc1ccccc1C(F)(F)F)C(=O)NCC(N)=O` (stereo not drawn), which Percent Effect is on record?
Answer: 12.9%

Question: Which Percent Effect does the source give for `O=c1n(CCSCc2ccccc2F)nc2ccccn12` here?
Answer: 0.952%

Question: `Cc1noc(C)c1C1CCCN1C(=O)CN1CC2(CCNCC2)OC1=O` (stereo not drawn) was tested. Which Percent Effect did it give?
Answer: 3.7%

Question: With `CN(CC1CCCO1)C1CCN(CCc2ccccn2)CC1` (stereo not drawn) as the compound, how does the Percent Effect read?
Answer: 3.96%

Question: With `N#Cc1cccc(S(=O)(=O)NC(=O)COC2CCCC2)c1` as the compound, how does the Percent Effect read?
Answer: 7.77%

Question: For `COc1cccc(OCC(=O)NS(=O)(=O)c2ccc(C)s2)c1`, which Percent Effect is on record?
Answer: 2.46%

Question: With `Cn1ccnc1-c1ccccc1C(=O)N1CCc2c(nc(N)[nH]c2=O)C1` as the compound, how does the Percent Effect read?
Answer: 4.3%

Question: Which Percent Effect does the source give for `CN(C)C(=O)CN1C[C@@H]2CC[C@H](C1)N(C(=O)CCn1cncn1)C2` here?
Answer: 6.88%

Molecular target: T1, Tyrosyl-tRNA synthetase, putative (Trypanosoma cruzi (strain CL Brener))
Assay: Trypanosoma cruzi tyrosyl tRNA synthetase (TcYRS) SOP
Format: functional
Set-up: scale not given: direction of the effect not stated beside the values
Conditions: 30 µM

Question: For `CC(C)(C)c1cnc(CN2CCCC2Cn2cccn2)o1` (stereo not drawn), which Percent Effect is on record?
Answer: 3.8%

Question: How did the Percent Effect turn out when `Cc1nc(C)c(C(=O)NCCNC(=O)Cc2ccccc2)s1` was run?
Answer: 18.3%

Question: Which Percent Effect does the source give for `CC(C)NC(=O)c1n[nH]c(-n2cnnc2)n1` here?
Answer: 10.3%

Question: Which Percent Effect does the source give for `CC(C)C1CN(C(=O)c2ccc(N3CCCC3)nc2)CCS1` (stereo not drawn) here?
Answer: 6.17%

Question: `O=C(NC1CC1)[C@@H]1CCO[C@@H]2CCN(Cc3ccsc3)C[C@H]21` was tested. Which Percent Effect did it give?
Answer: 0%

Question: How did the Percent Effect turn out when `Cc1cc(CN(C)C2CCCN(c3cccnn3)C2)on1` (stereo not drawn) was run?
Answer: 13.6%

Question: With `CN(Cc1ccc(F)cc1)C(=O)CN1CCOC(Cn2cncn2)C1` (stereo not drawn) as the compound, how does the Percent Effect read?
Answer: 3.8%

Question: `CC(C)COC(C)C(=O)NCc1cc(F)cc(F)c1` (stereo not drawn) was tested. Which Percent Effect did it give?
Answer: 2.35%

Question: How did the Percent Effect turn out when `COCCC(=O)N1CCN(C)c2ncccc2C1` was run?
Answer: 6.17%

Question: How did the Percent Effect turn out when `Cn1cc(N2CCC3(CCN(Cc4nccs4)C3)C2=O)cn1` (stereo not drawn) was run?
Answer: 10.3%

Question: Which Percent Effect does the source give for `O=C(CCc1nccs1)N1CCN(c2ccccc2F)CC1` here?
Answer: 8.86%

Question: `CNC(=O)CCNC(=O)c1cccc(Cn2nc(C)cc2C)c1` was tested. Which Percent Effect did it give?
Answer: 7.69%

Question: `Cc1cc(C)cc(OCCC(=O)N2CCCC(n3cncn3)C2)c1` (stereo not drawn) was tested. Which Percent Effect did it give?
Answer: 3.66%

Question: With `O=C(CSc1ccccc1Cl)NS(=O)(=O)c1ccc2c(c1)OCCO2` as the compound, how does the Percent Effect read?
Answer: -12.2%

Question: Which Percent Effect does the source give for `O=c1ccc(-c2cccs2)nn1CN1CCCCCC1` here?
Answer: 10.3%

Question: With `O=C(NCCOc1ncc(Cl)cc1Cl)c1ccncc1` as the compound, how does the Percent Effect read?
Answer: 8.54%

Question: How did the Percent Effect turn out when `COc1cccc(OCC2CCCN(C(=O)c3cnc(C)nc3O)C2)c1` (stereo not drawn) was run?
Answer: 17.1%

Question: For `CCc1cccc(NS(=O)(=O)c2cc3c(c(C(=O)O)c2)OCCO3)c1`, which Percent Effect is on record?
Answer: -7.59%

Question: With `CC(C)S(=O)(=O)NCC1CCCN(C(=O)c2ccc3c(c2)OCCO3)C1` (stereo not drawn) as the compound, how does the Percent Effect read?
Answer: 5%

Question: Which Percent Effect does the source give for `Cc1cnccc1CN1C[C@@H](O)[C@H](Oc2cccc(F)c2)C1` here?
Answer: 1.3%

Question: Which Percent Effect does the source give for `CC1CN(C(=O)NCCCn2cncn2)CCO1` (stereo not drawn) here?
Answer: 7.32%

Question: How did the Percent Effect turn out when `CCCc1nc(CN2CCOC(CNc3cccnn3)C2)cs1` (stereo not drawn) was run?
Answer: 30.9%

Question: Which Percent Effect does the source give for `Cc1ccc(NC2CCN(C(=O)c3cccn3C)CC2)nn1` here?
Answer: 24.4%

Question: Which Percent Effect does the source give for `Cc1ccc(CNC(=O)Cn2ncc3c2c(C)nn3C)cc1` here?
Answer: 7.69%

Question: How did the Percent Effect turn out when `O=C(N[C@@H]1CN(Cc2ccccc2)C[C@@H]2CCCO[C@@H]21)C1CC1` was run?
Answer: 22.5%

Question: Which Percent Effect does the source give for `Fc1ccc(OCCCN2CCOC(Cn3cncn3)C2)cc1` (stereo not drawn) here?
Answer: 2.53%

Question: `Cc1cc(C)c(CNC(=O)NCC(O)c2cccc(F)c2)c(=O)[nH]1` (stereo not drawn) was tested. Which Percent Effect did it give?
Answer: 13.6%

Question: With `O=C(CCn1ccc2cc(Br)ccc21)NCc1ccc(C(=O)O)cc1` as the compound, how does the Percent Effect read?
Answer: -10.4%

Question: Which Percent Effect does the source give for `O=C(NCc1ccc(OCC2CC2)nc1)c1c(F)cccc1F` here?
Answer: 7.79%

Question: `CSc1nccn1-c1cccc(C(=O)NCCCN2CCOCC2)c1` was tested. Which Percent Effect did it give?
Answer: 18.5%

Question: `CC(C)c1nn(C)c(N(C)C)c1CNCc1ccc2c(c1)OCO2` was tested. Which Percent Effect did it give?
Answer: 11.1%

Question: With `CC(Oc1ccccc1C(F)(F)F)C(=O)NCC(N)=O` (stereo not drawn) as the compound, how does the Percent Effect read?
Answer: 15.8%

Question: For `O=c1n(CCSCc2ccccc2F)nc2ccccn12`, which Percent Effect is on record?
Answer: 11.8%

Question: Which Percent Effect does the source give for `Cc1noc(C)c1C1CCCN1C(=O)CN1CC2(CCNCC2)OC1=O` (stereo not drawn) here?
Answer: 0%

Question: Which Percent Effect does the source give for `CN(CC1CCCO1)C1CCN(CCc2ccccn2)CC1` (stereo not drawn) here?
Answer: 1.22%

Question: Which Percent Effect does the source give for `N#Cc1cccc(S(=O)(=O)NC(=O)COC2CCCC2)c1` here?
Answer: 21.9%

Question: How did the Percent Effect turn out when `COc1cccc(OCC(=O)NS(=O)(=O)c2ccc(C)s2)c1` was run?
Answer: 16.5%

Question: For `Cn1ccnc1-c1ccccc1C(=O)N1CCc2c(nc(N)[nH]c2=O)C1`, which Percent Effect is on record?
Answer: 11.1%

Question: How did the Percent Effect turn out when `CN(C)C(=O)CN1C[C@@H]2CC[C@H](C1)N(C(=O)CCn1cncn1)C2` was run?
Answer: 9.76%
